CXXC DNA block – qHTS Fluorescence Polarization Assay for Inhibitors of MLL CXXC domain - DNA interaction; Histone-lysine N-methyltransferase 2A (Homo sapiens), Q03164; hit rate 0.037% among 290,000; MLL-CXXC / FITC-HOXA9 DNA fluorescence polarization; Potency, µM (titrated, usually from 115 µM), hits mostly inhibitors; active = well fitted inhibition curve with a large enough effect in the polarisation, with a control signal flat, not every such curve was filed as active; inconclusive = small, poorly fitted or top-dose-only effect, or effect the other way, or a change in a side signal; inactive = no such curve, though single readings can be large or run the other way; the % refers to the polarisation
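Fluorescence polarization: 7 uM MLL-CXXC (stock) preincubated 5 min with compounds, then 50 nM fluorescein-HOX-A9 DNA (stock) added; 30 min ambient. Buffer 50 mM Tris-HCl pH 7.5, 50 mM NaCl, 1 mM DTT, 0.05% BSA.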
Menin MLL FP FL – qHTS Assay for Inhibitors Targeting the Menin-MLL Interaction in MLL Related Leukemias: Competition With Fluorescein Labeled MLL-derived Peptide; FP activity change, % at 61.4 µM; 290,000 tested, under 10 active; AID 1766, 2009; Fluorescence polarization, fluorescein-MLL peptide displacement from menin; active = well fitted curve in the direction sought with a large enough effect in the polarisation, not every such curve was filed as active; inconclusive = small, poorly fitted or top-dose-only effect, or effect the other way, or a change in a side signal; inactive = no such curve, though single readings can be large or run the other way; the % refers to the polarisation
MBNL1-CUG inh – qHTS Assay for Inhibitors of MBNL1-poly(CUG) RNA binding; Muscleblind-like protein 1 (Homo sapiens), Q9NR56; TR-FRET MBNL1-His/biotin-(CUG)12 binding, 665/545 ratio; Potency, µM (series often up to 57.5 µM), hits mostly inhibitors; hit rate 0.036% among 280,000; AID 2675, 2010; active = well fitted inhibition curve with a large enough effect in the signal ratio, with a control signal flat, not every such curve was filed as active; inconclusive = small, poorly fitted or top-dose-only effect, or effect the other way, or a change in a side signal; inactive = no such curve, though single readings can be large or run the other way; the % refers to the signal ratio
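Compound titration spanned 92 nM–58 uM against the MBNL1-His/biotin-(CUG)12 complex. After 60 min at room temperature with 5 nM streptavidin-XL665 and 0.055 ng/ul terbium anti-His, ratiometric 665/545 nm emission (Ex 340 nm) normalized to controls.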
Menin-MLL TR inh – qHTS Assay for Inhibitors Targeting the Menin-MLL Interaction in MLL Related Leukemias: Competition With Texas Red Labeled MLL-derived Mutant Peptide; Potency, µM (series often up to 61.6 µM), hits mostly inhibitors; AID 1768, 2009; O00255; Menin + Texas Red MLL mutant peptide, fluorescence polarization; hit rate 0.23% among 270,000; active = well fitted inhibition curve with a large enough effect in the polarisation, with a control signal flat, not every such curve was filed as active; inconclusive = small, poorly fitted or top-dose-only effect, or effect the other way, or a change in a side signal; inactive = no such curve, though single readings can be large or run the other way; the % refers to the polarisation
pAkt inh – HTS Assay for Inhibitors of Akt Phophorylation: Primary Screen. Neuro2A IGF-stimulated pAkt S473 HTRF, 20 min; hits give low values. activity change, % for hits at 50 µM. hit rate 0.32% among 360,000. AID 651550, 2012; in the data active = activity change below about -80%; inconclusive = mostly about -51% to -80%
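Single-point screen (50 µM final compound) in Neuro2A cells stimulated 20 min with 6 nM IGF at 37 deg C. After lysis, Ser473-phosphorylated Akt read by HTRF (ex 330 nm, em 615/665 nm) as the 665/615 ratio.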
S-ASM inh – Inhibitors of Secretory Acid Sphingomyelinase (S-ASM): qHTS; Sphingomyelin phosphodiesterase (Homo sapiens), P17405; placental ASM, HMU-PC fluorogenic substrate, 60 min; Potency, µM (doses to about 57.5 µM), actives largely listed as inhibitors; hit rate 0.006% among 340,000; AID 504937, 2011; active = well fitted inhibition curve with a large enough effect; inconclusive = small, poorly fitted or top-dose-only effect; inactive = no such curve, though single readings can be large or run the other way
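qHTS format. ASM enzyme prepared from human placenta hydrolyses the fluorogenic substrate HMU-PC0 (9 uM final) over 60 min at 37 °C after a 10 min compound preincubation.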
Numbers stand for hits; ! = not confirmed by another sample. In the library only some 0.45% were active in any assay of this set; here they are far more common.

What do the screens show for `COP(=O)(/C=C(\Cl)c1ccccc1)/C=C(\Cl)c1ccccc1`?
CXXC DNA block: inactive; Menin MLL FP FL: inactive; MBNL1-CUG inh: inactive; Menin-MLL TR inh: inconclusive; pAkt inh: inactive; S-ASM inh: inactive

What do the screens show for `COc1ccc(C2SCC(=O)Nc3c2c(=O)[nH]n3C2CCCCC2)cc1` (stereo not given)?
CXXC DNA block: inactive; Menin MLL FP FL: inactive; MBNL1-CUG inh: inactive; Menin-MLL TR inh: inactive; pAkt inh: -105%; S-ASM inh: inactive

What do the screens show for `COC(=O)N(c1ccccc1)P1(=S)OCCO1`?
CXXC DNA block: inactive; Menin MLL FP FL: inactive; MBNL1-CUG inh: inactive; Menin-MLL TR inh: inactive; pAkt inh: inactive; S-ASM inh: inactive

How did CN(C)c1ccc(C=C2C(=O)NC(=O)NC2=O)cc1[N+](=O)[O-] do in these assays?
CXXC DNA block: inactive; Menin MLL FP FL: inactive; MBNL1-CUG inh: inconclusive; Menin-MLL TR inh: inactive; pAkt inh: inactive; S-ASM inh: inactive

What do the screens show for `CCOC(=O)N(c1ccccc1)P1(=S)OCCO1`?
CXXC DNA block: inactive; Menin MLL FP FL: inactive; MBNL1-CUG inh: inactive; Menin-MLL TR inh: inactive; pAkt inh: -110%; S-ASM inh: inactive

What do the screens show for `COC(=O)[C@@H]1C[C@H]1[C@@H](NP(=O)(c1ccccc1)c1ccccc1)c1ccccc1`?
CXXC DNA block: inactive; Menin MLL FP FL: inactive; MBNL1-CUG inh: inactive; Menin-MLL TR inh: 0.14µM!; pAkt inh: inactive; S-ASM inh: inactive

Results for C#C[C@]1(O)CCC2C3CCC4=C/C(=N/OCC(=O)NC(C)C(=O)NC(CCSC)C(=O)O)CC[C@]4(C)C3CC[C@@]21C (stereo not given in full) ?
CXXC DNA block: inactive; Menin MLL FP FL: inactive; MBNL1-CUG inh: inactive; Menin-MLL TR inh: 25µM; pAkt inh: inactive; S-ASM inh: inactive

Results for CCN1CCN(Cc2nc3ccc([N+](=O)[O-])cc3c(=O)n2-c2ccccc2F)CC1 ?
CXXC DNA block: inconclusive; Menin MLL FP FL: inactive; MBNL1-CUG inh: inconclusive; Menin-MLL TR inh: 10µM; pAkt inh: inactive; S-ASM inh: inactive

What do the screens show for `CCC(=NCCN1CCOCC1)c1c(O)n(-c2ccccc2C)c(=O)[nH]c1=O`?
CXXC DNA block: inactive; Menin MLL FP FL: inactive; MBNL1-CUG inh: inactive; Menin-MLL TR inh: inactive; pAkt inh: -122%; S-ASM inh: inactive

Results for COC1CC(O[C@H]2/C(C)=C/CC3CC(C[C@]4(CCC(C)C(C5CCCCC5)O4)O3)OC(=O)[C@H]3C=C(C)/C(=N/O)C4OC/C(=C\C=C\[C@@H]2C)[C@@]43O)OC(C)C1O (stereo not given in full) ?
CXXC DNA block: inactive; Menin MLL FP FL: inactive; Menin-MLL TR inh: 22µM

How did COc1ccc(C=C2C(=O)NC(=S)NC2=O)cc1 do in these assays?
pAkt inh: inactive; S-ASM inh: inactive

Results for COc1ccc(CNCCc2cccc(F)c2)c2ccccc12 ?
CXXC DNA block: inactive; Menin MLL FP FL: inactive; MBNL1-CUG inh: inactive; Menin-MLL TR inh: inactive

Results for CN1CCN(C(=O)COc2ccc3ccccc3c2)CC1 ?
CXXC DNA block: inactive; Menin MLL FP FL: inactive; MBNL1-CUG inh: inactive; Menin-MLL TR inh: inactive; pAkt inh: inactive; S-ASM inh: inactive

What do the screens show for `CCOP(=O)(OCC)C(CC)N1CCOCC1` (stereo not given)?
CXXC DNA block: inactive; Menin MLL FP FL: inactive; MBNL1-CUG inh: inactive; Menin-MLL TR inh: inactive; pAkt inh: -118%; S-ASM inh: inactive

What do the screens show for `Cc1ccccc1-c1ccc2c(c1)C1c3c(-c4ccccc4)nnn3-c3ccccc3C(=O)N1CC2` (stereo not given)?
pAkt inh: inactive

Results for Clc1ccccc1C1NCc2ccccc2-n2cccc21 (stereo not given) ?
CXXC DNA block: inactive; Menin MLL FP FL: inactive; MBNL1-CUG inh: inactive; Menin-MLL TR inh: inactive; pAkt inh: inactive; S-ASM inh: inactive

Results for COc1ccc(OC)c(-n2c(O)c(C=NCc3ccc4c(c3)OCO4)c(=O)[nH]c2=O)c1 ?
CXXC DNA block: inactive; Menin MLL FP FL: inactive; MBNL1-CUG inh: inactive; Menin-MLL TR inh: inactive; pAkt inh: inactive; S-ASM inh: inactive

What do the screens show for `CCN(CC)c1ccc(/C=C2\C(=O)NC(=O)N(Cc3ccco3)C2=O)cc1`?
CXXC DNA block: inactive; Menin MLL FP FL: inconclusive; Menin-MLL TR inh: inactive; pAkt inh: inactive; S-ASM inh: inactive

How did Cc1cc(/C=C2\C(=O)NC(=O)N(c3ccc(F)cc3)C2=O)c(C)n1-c1cccc(C(=O)O)c1 do in these assays?
CXXC DNA block: inactive; Menin MLL FP FL: inactive; MBNL1-CUG inh: inactive; Menin-MLL TR inh: inactive; pAkt inh: inactive; S-ASM inh: inactive

What do the screens show for `Cc1ncc2n1-c1ccc(Cl)cc1C(c1ccccc1F)=NC2`?
CXXC DNA block: inactive; Menin MLL FP FL: inactive; Menin-MLL TR inh: inactive; pAkt inh: inactive; S-ASM inh: inactive

Results for CN1CCN(C(=O)COc2ccc(-c3nc4ccccc4s3)cc2)CC1 ?
CXXC DNA block: inactive; Menin MLL FP FL: inactive; MBNL1-CUG inh: inactive; Menin-MLL TR inh: 13µM; pAkt inh: inactive; S-ASM inh: inactive

What do the screens show for `CC1=NN(c2ccccc2)C(=O)/C1=C/c1c(O)[nH]c(=O)[nH]c1=O`?
CXXC DNA block: inactive; Menin MLL FP FL: inactive; MBNL1-CUG inh: inactive; Menin-MLL TR inh: inactive; pAkt inh: inactive; S-ASM inh: inactive

How did C=CCNC(=O)c1c(N)n(Cc2ccco2)c2nc3ccccc3nc12 do in these assays?
CXXC DNA block: inactive; Menin MLL FP FL: inconclusive; MBNL1-CUG inh: inactive; Menin-MLL TR inh: inactive; pAkt inh: -99%; S-ASM inh: inactive

How did CCCCCSc1cc(OC)c(CCN(C)C)cc1OC do in these assays?
CXXC DNA block: inactive; Menin MLL FP FL: inactive; MBNL1-CUG inh: inactive; Menin-MLL TR inh: inactive; pAkt inh: inactive; S-ASM inh: inactive

Results for CCCCCCCCCCCCCCCC[N+](C)(C)C ?
CXXC DNA block: inconclusive; Menin MLL FP FL: inactive; Menin-MLL TR inh: 28µM!; pAkt inh: inactive; S-ASM inh: inconclusive

How did O=P(O)(O)/C=C(\Cl)c1ccccc1 do in these assays?
CXXC DNA block: inactive; Menin MLL FP FL: inactive; MBNL1-CUG inh: inactive; Menin-MLL TR inh: inactive; pAkt inh: inactive; S-ASM inh: 22µM

How did COc1ccc(CNCCc2c(C)[nH]c3ccc(OC(F)(F)F)cc23)c(OC)c1 do in these assays?
CXXC DNA block: inactive; Menin MLL FP FL: inactive; MBNL1-CUG inh: inactive; Menin-MLL TR inh: 28µM; pAkt inh: inactive; S-ASM inh: inactive

How did CCCCN1C(=O)/C(=C/c2ccc(N(C)C)cc2)C(=O)N(Cc2ccco2)C1=O do in these assays?
CXXC DNA block: inconclusive; Menin MLL FP FL: inconclusive; MBNL1-CUG inh: inactive; Menin-MLL TR inh: 25µM; pAkt inh: inactive; S-ASM inh: inactive

Bioassay records: PubChem, National Center for Advancing Translational Sciences (NCATS)
